About 83,000 compounds went through this panel and 20% of them were active in at least one assay; those are over-represented in the sample as a whole.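 Testing used 96-well plates and a 48-hour single-concentration exposure. Example: -40 means 40% of the starting cells died.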 Unmarked numbers belong to inactive results. Calls of active or inactive are those of the source. How the source made its calls: active means growth percent below 10; inactive means the rest.
Key:
Assay in all cases: NCI-60 one-dose screen, 48 h (100 = growth as untreated, 0 = no growth, -100 = all killed)
Conditions in all cases: 10 µM
HCT-15 colon = tested on: HCT-15 colon
HT29 colon = tested on: HT29 colon
SNB-75 CNS = tested on: SNB-75 CNS
SNB-19 CNS = tested on: SNB-19 CNS
U251 CNS = tested on: U251 CNS
PC-3 prostate = tested on: PC-3 prostate
SK-MEL-5 melanoma = tested on: SK-MEL-5 melanoma
UACC-62 melanoma = tested on: UACC-62 melanoma
SK-MEL-28 melanoma = tested on: SK-MEL-28 melanoma
LOX IMVI melanoma = tested on: LOX IMVI melanoma

Row | SMILES | growth (HCT-15 colon) | growth (HT29 colon) | growth (SNB-75 CNS) | growth (SNB-19 CNS) | growth (U251 CNS) | growth (PC-3 prostate) | growth (SK-MEL-5 melanoma) | growth (UACC-62 melanoma) | growth (SK-MEL-28 melanoma) | growth (LOX IMVI melanoma)
1 | CCCCSc1nc(Nc2ccc(/C(C)=N/NC(N)=S)cc2)c(C#N)c(-c2ccc(F)cc2)n1 | 62.7% | 60.3% | 53.5% | 20.7% | 7.7% (active) | 28.6% | 75% | 49.3% | 64% | 
2 | CC(C)C1=C[C@@]23CC[C@@H]4[C@](C)(CCC[C@]4(C)C(=O)NCc4ccccc4)[C@H]2C[C@@H]1[C@H]1C(=O)CCC(=O)[C@H]13 | 56% | 81.7% | 80.8% | 83.2% | 67% | 36.9% | 69.3% | 59.6% | 68.6% | 27%
3 | O=c1[nH]n(C(=S)N/N=C/c2ccc(F)cc2)c(=O)c2ccccc12 | 22.9% | 58.1% | 97.4% | 47.6% | 25.6% | 58.1% | 73.1% | 44.7% | 91.5% | -24.9% (active)
4 | Cc1ccc(-c2nc3ccc(C(=O)N=Nc4c(O)[nH]c5ccc(Cl)cc45)cc3[nH]2)cc1 | 67.7% | 13.2% | -49.3% (active) | -24% (active) | -100% (active) | -51.9% (active) | 22.1% | 22.6% | -1.61% (active) | 
5 | Cc1cc(C)nc(/N=C(\N)Nc2ccc(S(=O)(=O)Nc3nc(C)cc(C)n3)cc2)n1 | 104% | 116% | 78% | 102% | 106% | 105% | 102% | 100% | 106% | 
6 | COc1cccc(C(N)=Nc2ccc(OCCCCCCn3cncn3)cc2)c1 | 16.8% | -27.9% (active) | 54.4% | 37.6% | 10.3% | 34.4% |  | 36.4% | 51.4% | 36%
7 | O=C(CS(=O)(=O)c1oc(-c2ccc(Cl)cc2)nc1S(=O)(=O)c1ccccc1)N1CCCC1 | -89.3% (active) | -40.6% (active) | 55.7% | 80.9% | 37.5% | 78.8% | 84.2% | 47.5% | -100% (active) | 
8 | O=C1CCC(N2Cc3c(NCc4ccc(-c5ccccc5)cc4)cccc3C2=O)C(=O)N1 (centres undefined) | 36.4% | 109% | 85.9% | 56.2% | 49.6% | 50.4% | 67.3% | 75.5% | 91.4% | 
9 | O=C(N=Nc1c(O)[nH]c2ccc(Br)cc12)c1ccc2nc(-c3ccccc3)[nH]c2c1 | 63.2% | -41.1% (active) | -46.7% (active) | -47.8% (active) | -95.2% (active) | -84.5% (active) | -58.9% (active) | -96% (active) | -98.4% (active) | 
10 | COC1=C[C@@]23CCC(=O)N2CCc2cc4c(cc2[C@H]3[C@H]1OC(=O)C(C)(C)O)OCO4 | 97.5% | 106% | 74.1% | 94.1% | 104% | 92.1% | 99.3% | 89.1% | 105% | 
11 | CCOC(=O)C1=C(N)N(c2ccc(Cl)cc2)C2=C(C(=O)CC(C)(C)C2)C1c1ccc(N2CCOCC2)cc1 (centres undefined) | 92.5% | 104% | 109% | 91.2% | 88.2% | 92% | 80.3% | 82.8% | 105% | 
12 | Cc1cccc(NC(=O)CSc2nc3ccc(F)cc3c(=O)n2-c2ccc(Cl)cc2)c1C | 70.5% | 76.3% | -20.7% (active) | 7.05% (active) | 48.8% | 68.9% | 88.2% | 80.8% | 74.3% | 
13 | Nc1nc(Nc2ccccc2)nn1Cc1c(Cl)cccc1Cl | 37.5% | 54.4% | 67.5% | 58% | 53.8% | 27.4% | 23.5% | 33.5% | 55.5% | 
14 | CC(=O)Nc1ccc(-n2cnc3cc(-c4ccc(NS(C)(=O)=O)cc4)ccc32)cc1 | 32.4% | 34.2% | 35.6% | 61.1% | 59.8% | 62.8% | 69.5% | 54.7% | 85.3% | 
15 | COc1ccc(-c2nc(S(=O)(=O)c3ccccc3)c(S(C)(=O)=O)o2)cc1 | -73% (active) | -55.2% (active) | 77.1% | 84.4% | 12% | 78.2% | 66.5% | 33.5% | -82.9% (active) | 
16 | COC(=O)CC1CC1C1Cc2c(nc(N(C)S(C)(=O)=O)nc2C(C)C)-c2ccc(F)cc21 (centres undefined) | 58.7% | 66.9% | 92.3% | 91.2% | 84.9% | 33.9% | 57.2% | 56.5% | 104% | 
17 | Cc1ccc(F)cc1N/C=c1\s/c(=C(\C#N)C(=O)Nc2ccccc2)n(-c2ccccc2)c1=O | 64.9% | 72.9% | 3.2% (active) | 36.2% | 74.2% | 74.5% | 71.8% | 98.2% | 95.7% | 
18 | COc1cccc(COc2ccc(/C=C3\Oc4cc(O)ccc4C3=O)cc2)c1 | 42.1% | 81.1% | -22.5% (active) | 36.1% | 50.7% | 67.8% | 24.6% | 82.7% | 71.1% | 
19 | COc1cc(-c2nc3cc(Cl)c(Cl)cc3[nH]2)ccc1OCc1nnc(-c2ccc(Br)cc2)o1 | 3.31% (active) | 10% | -58.8% (active) | 41.5% | 1.03% (active) | -15.8% (active) | 3.12% (active) | -42.1% (active) | -25% (active) | 
20 | c1ccc(C(=C(c2ccc(OCCN3CCCCC3)cc2)c2ccc(OCCN3CCCCC3)cc2)C2CCCC2)cc1 | 34.6% |  | -24.5% (active) | -96.8% (active) | -96.4% (active) | -37.1% (active) | -100% (active) | -97.1% (active) | -75.6% (active) | -100% (active)
21 | CN1CCN(c2ccc(C(=O)/C=C/c3ccc(C#N)cc3)cc2)CC1 | 33.6% | 35.4% | 94.2% | 79.3% | 49.9% | 94.7% | 83.9% | 79.9% | 108% | 
22 | Cc1ccc2nc3c(nc2c1)c1cc(I)ccc1n3CCN(C)C | 10.1% | 14.4% | 30.6% | 24.9% | 24.2% | 26% | 48.1% | 59.1% | 11.9% | 
23 | Nc1nnc(-c2c[nH]c3ncccc23)c(-c2c[nH]c3ccc(Br)cc23)n1 | 56.5% | 45.1% | 28.2% | 40.8% | 37.5% | 56.9% | -33.5% (active) | 33.8% | 54% | 
24 | Cc1cc2nc3c4ccccc4n(CCO)c3nc2cc1C | 71.2% | 98.1% | 73.6% | 87.7% | 64.7% | 57.3% | 81.6% | 73.8% | 91% | 
25 | NS(=O)(=O)c1ccc(N=Nc2c(O)n(CC(=O)Nc3ccccc3Br)c3ccccc23)cc1 | 38.2% | 9.73% (active) | 77% | 50.1% | 25.1% | 39.7% | 14.7% | 31.2% | 24.9% | 
26 | O=C(c1ccc(O)cc1)C1[C@H](c2ccccc2Br)[C@@H](c2ccccc2)NC12C(=O)Nc1ccc(Br)cc12 (some centres undefined) | 36.8% | 26.8% | 31.5% | 53.4% | 26.5% | 23.3% | 56.9% | 42.3% | 77.7% | 
27 | COc1cc2c(c(OC)c1OC)C(=O)CC(c1cccc(NC(=O)c3cccc(N)c3)c1)O2 (centres undefined) | 64.9% | 94.7% | 77.6% | 86.1% | 81.1% | 70.9% | 61.9% | 70.2% | 100% | 
28 | CNCc1cccc2c1OCCCCCC[C@@](C)(O)CC1(CC1)S(=O)(=O)c1ccc(cc1)-c1cnc(N)c(n1)C(=O)N2 | -96.6% (active) | -87% (active) | -93.8% (active) | -97.4% (active) | -83.8% (active) | -59% (active) | -100% (active) | -90.8% (active) | -93.6% (active) | 
